According to PubChem BioAssay AID1851 (National Center for Advancing Translational Sciences (NCATS), 2009):
Among all 16,000 compounds or so, about 2,600 (16%) were called active. About 20% were inconclusive and are not listed. Calls come from the whole dose curve; as a rule, active = well fitted curve in the direction sought with a large enough effect; inconclusive = small, poorly fitted or top-dose-only effect, or effect the other way; inactive = no such curve, though single readings can be large or run the other way. These entries were drawn from the full list.

target: Cytochrome P450 2D6 (Homo sapiens) (UniProt P10635); test: Cytochrome panel assay with activity outcomes; conditions: recombinant CYP, pro-luciferin dealkylation, luminescence, p450-cyp2d6; series mostly up to 57.1 µM; activity, negative = inhibition: at the top concentration
% is set by controls: 0 for no effect and ±100 for the full control effect.

Sequence of Cytochrome P450 2D6 (Homo sapiens) (P10635 whole entry, looked up): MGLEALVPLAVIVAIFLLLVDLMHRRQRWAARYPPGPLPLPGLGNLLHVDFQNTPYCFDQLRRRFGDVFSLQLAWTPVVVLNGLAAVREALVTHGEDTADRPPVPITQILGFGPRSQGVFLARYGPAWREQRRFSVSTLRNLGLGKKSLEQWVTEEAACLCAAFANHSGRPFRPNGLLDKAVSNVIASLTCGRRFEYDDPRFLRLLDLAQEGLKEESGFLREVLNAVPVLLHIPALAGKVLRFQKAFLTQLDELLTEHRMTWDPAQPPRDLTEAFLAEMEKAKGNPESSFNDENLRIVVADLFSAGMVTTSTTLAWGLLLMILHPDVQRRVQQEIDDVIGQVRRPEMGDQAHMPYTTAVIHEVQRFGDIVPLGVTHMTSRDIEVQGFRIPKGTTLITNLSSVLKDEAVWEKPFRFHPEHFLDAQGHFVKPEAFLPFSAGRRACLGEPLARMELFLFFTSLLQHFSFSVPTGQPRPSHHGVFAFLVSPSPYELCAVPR

Structure (SMILES)	activity, negative = inhibition	AC50
COc1ccc(C(O)c2nccn2Cc2ccccc2)cc1 (stereo not drawn)	–	10 µM (active)
COc1ccc(O[C@H]2C=C[C@@H](c3ccccc3)O[C@H]2COC(=O)CC/C(C)=N\O[C@@H](C)CN2CCCc3nc(C)c(C)cc32)cc1	–	3.16 µM (active)
Cc1cccc(NC(=S)NC(=O)c2cc(-c3ccccc3)nc3ccccc23)c1	17.4% (inactive)	–
COc1ccc(-n2c(CNc3ccc(C)cc3)nnc2SCC(=O)Nc2nc(-c3ccccc3)cs2)cc1	-1.16% (inactive)	–
COc1ncc2nc(CCc3ccccc3)c(=O)n(CCc3ccccc3)c2n1	-5.83% (inactive)	–
O=C1N/C(=C\c2ccc(N3CCOCC3)c(F)c2)C(=O)N1Cc1ccccc1	7.66% (inactive)	–
CS(=O)(=O)Nc1cccc(-c2nc(NCc3cccs3)c3ccccc3n2)c1	–	10 µM (active)
CCOc1cc(/C=C2\CCC/C(=C\c3cc(Cl)c(O)c(OCC)c3)C2=O)cc(Cl)c1O	-20.4% (inactive)	–
CCNCCCNCCCNCCCNCC	8.87% (inactive)	–
CC1=NN(c2ccc(S(=O)(=O)O)cc2)C(=O)/C1=C\c1ccc(Cl)cc1	5.53% [at 11.4 µM] (inactive)	–
c1ccc(-c2nc3ccccc3o2)nc1	-8.6% (inactive)	–
CCNC(=O)C/C(C)=N/NC(=O)C12CC3CC(CC(C3)C1)C2	-13.3% (inactive)	–
COc1ccc(NC(=O)N2CC3(CCN(C(=O)c4csnn4)CC3)C2)cc1	2.53% (inactive)	–
CCOc1ccccc1Nc1ccc(N)cc1S(=O)(=O)O	0.246% [at 11.4 µM] (inactive)	–
C/C(CC(=O)NCc1ccco1)=N\NC(=O)Cc1ccc(Cl)cc1	-4.76% (inactive)	–
CN(C)c1ccc(-c2nccc(NCc3ccccc3)n2)cc1	–	3.16 µM (active)
COc1cccc(Cn2c(=O)c(-c3cccc(C#N)c3)nc3cnc(Nc4ccccc4)nc32)c1	0.752% (inactive)	–
COCCn1c(=O)[nH]c2cc(C(=O)N3CCN(c4ccccc4OC)CC3)ccc2c1=O	-8.01% (inactive)	–
O=C1CCCCC(=O)c2ccccc2N1	-11.6% (inactive)	–
C#CCCCO/N=C1/[C@H]2O[C@@H]2[C@@H](O)[C@H]2[C@H]1CCn1c(=O)n([C@@H](CC)c3ccccc3)c(=O)n12	-15.4% [at 11.4 µM] (inactive)	–
CCC(C)(C)n1nnnc1C(C(C)C)N(Cc1ccco1)Cc1cc2cc3c(cc2[nH]c1=O)OCO3 (stereo not drawn)	–	14.1 µM (active)
Cc1cc(C)c(S(=O)(=O)NNC(=O)C2CCN(Cc3ccccc3)CC2)c(C)c1	–	15.8 µM (active)
COCCn1c(Cc2ccccc2)nnc1SCc1nc2ccccc2c(=O)[nH]1	7.43% (inactive)	–
CN1c2ccccc2C(O)=C(C(=O)Nc2ccccc2)S1(=O)=O	4.83% (inactive)	–
Oc1ccc2ccccc2c1CN(Cc1c(O)ccc2ccccc12)C1CCCCC1	–	0.631 µM (active)
Cc1nc2ccccc2n1CC(=O)N/N=C\c1ccccn1	-12.2% (inactive)	–

Structure (SMILES)	activity, negative = inhibition	AC50
Clc1cccc(Oc2cnc3ccccc3n2)c1	-2.63% (inactive)	–
COc1ccccc1NC(=O)[C@H](COCc1ccccc1)NC(=O)OC(C)(C)C	-16.4% (inactive)	–
COc1ccc(-c2cc(C3CCN(c4ccc(C(C)=O)cc4[N+](=O)[O-])CC3)[nH]n2)cc1	-6.96% (inactive)	–
Cc1ccc(S(=O)(=O)N2CCN(Cc3ccccc3C(F)(F)F)CC2)cc1	–	10 µM (active)
Cc1cc(C)cc(-n2nnc(C(=O)NCc3ccccc3Cl)c2N)c1	-18.7% (inactive)	–
C=CCNC(=O)c1ccc2nc(-c3ccccc3)c(-c3ccccc3)nc2c1	-22.7% (inactive)	–
COC(=O)c1ccc(C(=O)OC)c(NC(=O)CSCc2ccc(Br)cc2)c1	-10.2% (inactive)	–
CO[C@H]1COC(=O)C/C=C\[C@H](C)[C@@H](NS(=O)(=O)c2ccc(C)cc2)COC(=O)C/C=C\[C@@H]1C	3.82% [at 11.4 µM] (inactive)	–
COC(=O)Cn1c(=O)c2c(nc(Br)n2Cc2ccccc2Cl)n(C)c1=O	-4.28% (inactive)	–
O=C(NCCCN1CCC(Cc2ccccc2)CC1)C1CCN(S(=O)(=O)N2CCOCC2)CC1	–	12.6 µM (active)
COC(=O)Cn1c(CN(Cc2ccccc2)Cc2ccccc2)nc2c1c(=O)[nH]c(=O)n2C	-9.02% (inactive)	–
O=C(O)[C@@H]1CCCN1Cc1cc2ccccc2c2ccccc12	10.3% [at 11.4 µM] (inactive)	–
CN(C(=O)CC(NC(=O)c1ccccc1)(c1ccccc1)c1ccccc1)c1ccccc1	-9.41% (inactive)	–
Cc1ccc(/C=C2\Sc3ccccc3C2=O)s1	–	15.8 µM (active)
COc1ccc(Cc2nnc(NC(=O)Cn3cnc4c3c(=O)n(C)c(=O)n4C)s2)cc1OC	0.583% (inactive)	–
CSCC[C@@H]1NC(=O)C/C=C\[C@@H](C)COC(=O)[C@H](C)COC1=O	10.5% [at 11.4 µM] (inactive)	–
O=C(C[N+]1(c2ccccc2)CCOCC1)c1ccccc1	-6.92% [at 11.4 µM] (inactive)	–
CN1CCc2cccc3c2[C@H]1Cc1ccc(O)c(O)c1-3	–	12.6 µM (active)
CCOC(=O)c1cnc(-c2ccccc2)nc1Oc1cccc(Cl)c1	-10.8% (inactive)	–
CN(CCOc1ccc(C[C@H](Nc2ccccc2C(=O)c2ccccc2)C(=O)O)cc1)c1ccccn1	–	0.0316 µM (active)
Cn1c(=O)c2cn(-c3ccccc3)cc2n(C)c1=O	–	inactive
COc1cc([C@H](O)CO)ccc1O	-1.2% (inactive)	–
CC(=O)Nc1ccc(OCC(O)Cn2c3ccccc3c3ccccc32)c(C)c1 (stereo not drawn)	–	14.1 µM (active)
Nc1c(OCC(=O)O)ccc2cc(S(=O)(=O)O)ccc12	-4.66% [at 11.4 µM] (inactive)	–
O=C(Nc1cccn2ncnc12)c1ccc(Cl)cc1Cl	2.48% (inactive)	–
O=C(Nc1ccccc1)N1CCSc2cc(Cl)ccc21	-11.2% (inactive)	–

Structure (SMILES)	activity, negative = inhibition	AC50
COc1ccc(CNc2cc(-c3ccccc3CN(C)C)ncn2)c(OC)c1	–	12.6 µM (active)
O=C(O)c1ccccc1-c1ccccc1C(=O)Nc1ccccc1	20% (inactive)	–
COC(=O)C1CCN(c2cc(=O)n(C3CCCCC3)c(=O)[nH]2)CC1	14.8% (inactive)	–
CON(C)C(=O)c1nnc2c(n1)[nH]c1ccccc12	-2.74% [at 11.4 µM] (inactive)	–
COc1ccc2c(c1)c(CC(=O)O)c(C)n2Cc1ccc(Cl)cc1	-6.32% (inactive)	–
O=C(Nc1ccccc1N1CCN(C(=O)c2ccccc2)CC1)c1cc(Br)ccc1Cl	-14.4% (inactive)	–
NC(=NC1C2CC3CC(C2)CC1C3)Nc1ccc(I)cc1 (stereo not drawn)	–	0.0398 µM (active)
Cc1nnc(NC(=O)c2oc3c(ccc4ccccc43)c2C)s1	4.25% (inactive)	–
CCOc1c(OC(C)=O)ccc(/C=C2\N=C(SCC)SC2=O)c1[N+](=O)[O-]	–	11.2 µM (active)
Cn1c(CCNC(=O)c2ccccc2Cl)n[nH]c1=S	-4.47% (inactive)	–
c1ccc(C(c2ccccc2)N2CC3(CCNCC3)C2)cc1	–	2.51 µM (active)
NCC[C@H]1CCC[C@H](CCN)N1	-7.7% (inactive)	–
CN(C)c1ccnc(-c2ccccc2C(F)(F)F)n1	12.2% (inactive)	–
NC(=O)c1cc[n+](CC2=C(C(=O)[O-])N3C(=O)[C@@H](NC(=O)Cc4cccs4)[C@@H]3SC2)cc1	-1.02% [at 25.6 µM] (inactive)	–
COc1ccc(N2C(=O)CCC(C(=O)Nc3ccccn3)C2c2ccc(OC)c(OC)c2)cc1 (stereo not drawn)	9.02% (inactive)	–
CCOc1ccc(N2CC(C(=O)NCc3cccc(C)c3)CC2=O)cc1 (stereo not drawn)	6.93% (inactive)	–
Cc1noc(C)c1C(=O)N1CCC2(CCCN(Cc3ccccc3)C2)CC1	6.55% (inactive)	–
Cc1cccc(NC(=S)N/N=C/c2ccc([N+](=O)[O-])s2)c1	-9.95% (inactive)	–
Nc1ccc(Oc2ccc3nc(-c4ccccc4)c(-c4ccc([N+](=O)[O-])cc4)nc3c2)cc1	10.3% (inactive)	–
CCCCCC(=O)N1CC2(CC(c3cccc(NC(=O)c4ccccc4)c3)=NO2)C[C@@H]1C(N)=O (stereo partly drawn)	11.3% (inactive)	–
Clc1ccc(CSc2nnc(-c3cccnc3)o2)cc1	–	14.1 µM (active)
CC1CCCCN1c1cc(C#N)c(C#N)cc1[N+](=O)[O-] (stereo not drawn)	-1.76% (inactive)	–
COc1cc(C(=O)Nc2nc3ccc4nc(C)sc4c3s2)cc(OC)c1OC	12.9% (inactive)	–
CN(C)C(=O)c1ccc(-c2nccc(Nc3ccc(F)cc3)n2)cc1	-8.36% (inactive)	–
N#Cc1cc2[nH]c(=O)c(=O)[nH]c2cc1[N+](=O)[O-]	3.7% (inactive)	–
Cn1c(=O)[nH]c(=O)c2c1nc(CN1CCOCC1)n2CCCO	8.01% (inactive)	–

Structure (SMILES)	activity, negative = inhibition	AC50
CN[C@]1(C)[C@@H]2CC[C@@H](C2)C1(C)C	5.59% (inactive)	–
CC(C)[C@H](Sc1nc(N)nc2nc[nH]c12)C(=O)O	2.46% [at 11.4 µM] (inactive)	–
Cn1c(=O)c(-c2ccc(F)cc2)nc2cnc(N3CCOCC3)nc21	4.78% (inactive)	–
NS(=O)(=O)c1ccc(N=C2C(=O)Nc3ccccc32)cc1	2.35% [at 11.4 µM] (inactive)	–
O=C(NNC(=O)c1ccccc1-n1cccc1)c1ccccc1	-24.4% (inactive)	–
Cc1ccc(C(=O)NC(=S)NCC(=O)c2ccccc2)cc1	-0.0035% (inactive)	–
C[C@@H](C(=O)Nc1ccc2ccccc2c1)[C@@H]1C[C@@]1(C)[C@@H](NS(=O)(=O)c1ccc2ccccc2c1)c1ccccc1	-9.37% (inactive)	–
O=[N+]([O-])c1cc(C(F)(F)F)ccc1NCCCCNS(=O)(=O)c1ccc2ccccc2c1	-21.4% (inactive)	–
CC(C)CO/N=C1/C[C@@H](O)[C@@H](O)[C@@H]2[C@@H]3C(=O)N([C@@H](C)c4ccccc4)C(=O)[C@H]3CC[C@H]12	-7.99% [at 11.4 µM] (inactive)	–
CN(C)S(=O)(=O)c1ccc(NC(=O)COC(=O)c2ccccn2)cc1	-12.2% (inactive)	–
COc1ccc(O[C@H]2C=C[C@@H](c3ccccc3)O[C@@H]2CON=C(C)C)cc1	-3.07% [at 11.4 µM] (inactive)	–
O=C(Nc1ccccc1)N1CCCC2(CCN(C(=O)c3cnccn3)CC2)C1	-1.93% (inactive)	–
CO[C@@H]1COC(=O)C/C=C\[C@@H](C)COC(=O)[C@H](Cc2ccccc2)NC(=O)C/C=C\[C@H]1C	-17% [at 11.4 µM] (inactive)	–
Cc1cccc(OCC(=O)N2CCC(N3CCCCCC3)CC2)c1	–	4.47 µM (active)
O=C(c1ccccc1)c1c[nH]c(C(=O)NCCCN2CCOCC2)c1	-45.7% (inactive)	–
COC(=O)CC[C@@H](C)[C@H]1CC[C@H]2[C@H]3CC[C@H]4C[C@@H]5CC[C@@]4(C)C3(O5)[C@@H](Br)[C@@H](Br)[C@@]12C	-11.7% [at 11.4 µM] (inactive)	–
CNC(=O)NC(=S)NC(=O)c1ccc(OC)cc1	-4.2% (inactive)	–
COc1ccccc1-c1cncnc1NCCc1cnc[nH]1	–	10 µM (active)
CCOc1ccc(C(=O)Nc2cccc(-c3cc4ccccc4oc3=O)c2)cc1[N+](=O)[O-]	-14.9% (inactive)	–
Cc1cc(C)n(-c2ccc(F)cc2)c(=O)c1C(=O)O	5.5% (inactive)	–
COc1cccc(-c2cncnc2NCCc2cnc[nH]2)c1	–	7.94 µM (active)
CNc1cnn(-c2ccccc2)c(=O)c1Cl	-1.86% (inactive)	–
Cc1cccc(CCNc2nc3ccccc3n3nnnc23)c1	-2.97% (inactive)	–
O=C(NCCCN1CCN(c2cccc(Cl)c2)CC1)C1CCC(=O)N1Cc1ccccc1Cl (stereo not drawn)	–	5.01 µM (active)
N[C@@H](Cc1ncccn1)C(=O)O	-1.91% [at 11.4 µM] (inactive)	–
